Structures can show the parent of a compound that is named as a salt.

The subject of this test is thyroid hormone receptor (endogenous TRα and TRβ). On the set-up: species or system GH3-TRE-Luc (rat pituitary); GH3-TRE-Luc luciferase reporter, antagonist mode against 1 nM T3, loss of signal, qHTS. The following applies: read-out: Average AC50 (uM) GH3-TRE-Antag, antagonist mode, 1 nM T3, no GH3 cytotoxicity hit.
On to `CC1=CC(C)(C)Nc2ccccc21` [1,2-Dihydro-2,2,4-trimethylquinoline, polymer], for which the AC50 is 28 µM.

With `O=C(N[C@@H]1N=C(c2ccccc2F)c2cccc3c2N(CC3)C1=O)c1cc2ccccc2[nH]1` [N-[(3R)-1-(2-Fluorophenyl)-4-oxo-3,4,6,7-tetrahydro[1,4]diazepino[6,7,1-hi]indol-3-yl]-1H-indole-2-carboxamide], the AC50 was found to be 5.69 µM.

With `CCC(C)COC(=O)CC(C)C` (stereo not drawn) [2-Methylbutyl isovalerate], the AC50 was determined as 71.8 µM.

On to `CCCCOC(=O)c1ccc(O)cc1` [Butylparaben], for which the AC50 was greater than 50 µM.

Regarding `CC(C)c1c(CN(C)C(C)Cc2ccccc2)n(C)n(-c2ccccc2)c1=O` (stereo not drawn) [Famprofazone], the AC50 stood at 13.1 µM.

`C[C@]12C[C@H](O)[C@H]3[C@@H](CCC4=CC(=O)CC[C@@]43C)[C@@H]1CC[C@@H]2C(=O)CO` [Corticosterone]: the AC50 was greater than 50 µM.

Take `CC(=O)[C@H]1CC[C@H]2[C@@H]3CC=C4C[C@@H](O)CC[C@]4(C)[C@H]3CC[C@]12C` [Pregnenolone]: the AC50 amounted to 11.6 µM.

Take `CCN(CC)C(=O)C(C)Oc1cccc2ccccc12` (stereo not drawn) [Napropamide]: the AC50 amounted to 74.1 µM.

For `Oc1ccccc1/C=N/Cc1ccccc1` [Norletimol], the half-maximal activity concentration (AC50) is greater than 50 µM.

Regarding `C=CC[C@]1(O)CC[C@H]2[C@@H]3CCC4=CC(=O)CCC4=C3C=C[C@@]21C` [Altrenogest], the AC50 was found to be 11.8 µM.

As to `CC(C)(C)c1cccc(C(C)(C)C)c1O` [2,6-Di-tert-butylphenol], the AC50 turned out to be 25.4 µM.

On to `CO/N=C(/C(=O)OC)c1ccccc1COc1ccccc1C` [Kresoxim-methyl], for which the concentration at half-maximal activity (AC50) was 3.65 µM.

Regarding `S=C(NC1CCCCC1)NC1CCCCC1` [N,N'-Dicyclohexylthiourea], the AC50 amounted to 58.2 µM.

On to `CCCCC[Si](OCC)(OCC)OCC` [Triethoxypentylsilane], for which the AC50 amounted to 45.9 µM.

Regarding `NNc1nnc(Cc2ccncc2)c2ccccc12` [Picodralazine], the AC50 was found to be 3.28 µM.

In the case of `O=C1CCCCCCCCCCOCCCCO1` [12-Oxahexadecanolide], the AC50 is 43.5 µM.

For `Clc1ccc(CCC(Cn2ccnc2)Sc2c(Cl)cccc2Cl)cc1` (stereo not drawn) [Butoconazole nitrate], the AC50 is 17.9 µM.

`O=C1[C@H](CC[C@H](O)c2ccc(F)cc2)[C@@H](c2ccc(O)cc2)N1c1ccc(F)cc1` [Ezetimibe]: the AC50 was 33.5 µM.

On to `CCCCCCCCCC(C)C=O` (stereo not drawn) [2-Methylundecanal], for which the AC50 came to 40.2 µM.

As for `COCc1c(C(C)C)nc(C(C)C)c(/C=C/[C@@H](O)C[C@@H](O)CC(=O)O)c1-c1ccc(F)cc1` [Cerivastatin sodium], the AC50 came to 13.7 µM.

On to `CC(=O)c1c(C)cc(C(C)(C)C)cc1C` [4'-tert-Butyl-2',6'-dimethylacetophenone], for which the AC50 was 48.7 µM.

Consider `CCN(CC)c1ccc(C(=O)c2ccccc2C(=O)O)c(O)c1` [2-[4-(Diethylamino)-2-hydroxybenzoyl]benzoic acid], for which the AC50 was determined as 43.7 µM.

As to `CC(C)Oc1cccc(NC(=O)c2ccccc2C(F)(F)F)c1` [Flutolanil], the AC50 is greater than 90 µM.

`OC[C@H]1O[C@@H](n2cnc3c(=S)nc[nH]c32)[C@H](O)[C@@H]1O` [Thioinosine]: the AC50 is 21.8 µM.

Consider `CC(C(=O)O)c1ccc(-c2ccccc2)c(F)c1` (stereo not drawn) [Flurbiprofen], for which the AC50 was greater than 20 µM.

On to `O=C(/C=C/c1ccccc1)OCc1ccccc1` [Benzyl cinnamate], for which the AC50 was greater than 50 µM.

Regarding `Cc1cccc(C)c1Nc1ncccc1C(=O)O` [Metanixin], the AC50 is 28.2 µM.

Regarding `CCC(C)(C)c1ccc(O)cc1` [4-(2-Methylbutan-2-yl)phenol], the AC50 was greater than 50 µM.

Regarding `C#C[C@]1(O)CC[C@H]2[C@@H]3CCc4cc(OC)ccc4[C@H]3CC[C@@]21C` [Mestranol], the AC50 is 21.8 µM.

As for `NCCNCCN` [Diethylenetriamine], the AC50 was found to be 18 µM.

As for `CC[C@@]1(O)C(=O)OCc2c1cc1n(c2=O)Cc2cc3c(CN(C)C)c(O)ccc3nc2-1` [Topotecan hydrochloride], the AC50 was found to be 2.45 µM.

In the case of `NNc1ccc(C(=O)O)cc1` [4-Hydrazinobenzoic acid hydrochloride], the AC50 worked out at 84.8 µM.

As for `O=P(c1ccccc1)(c1ccccc1)c1ccccc1` [Triphenylphosphine oxide], the AC50 worked out at 58.7 µM.

Consider `CC[N+](CC)(CC)CCOc1ccc(/C=C/c2ccccc2)cc1` [Stilonium iodide], for which the AC50 was found to be 27 µM.

Consider `COc1ccccc1/C=C/C=O` [trans-2-Methoxycinnamaldehyde], for which the AC50 stood at 47.6 µM.

Consider `CCOc1cc(N)c(Cl)cc1C(=O)NCC1CN(Cc2ccc(F)cc2)CCO1` (stereo not drawn) [Mosapride citrate], for which the AC50 was found to be 43.4 µM.

For `CC(C)(C)c1ccc2c(S(=O)(=O)O)c(C(C)(C)C)ccc2c1` [Sodium dibunate], the AC50 was greater than 50 µM.

As for `CCCCCC[C@@H](O)C/C=C\CCCCCCCC(=O)O` [Potassium ricinoleate], the AC50 amounted to 31.8 µM.

As to `CCOc1ccc(O)cc1` [4-Ethoxyphenol], the AC50 was found to be 82.5 µM.
